Most compounds without a hit are left out; they make up all but 7.3% or so of the library.
FLuc counter: qHTS profiling assay for firefly luciferase inhibitor/activator using purifed enzyme and Km concentrations of substrates (counterscreen for miR-21 project). Potency, µM (titrated, usually from 57.5 µM), without a hit: top-dose activity change, negative = inhibition, most hits filed as inhibitors. purified FLuc, Km substrates, luminescence inhibition. AID 588342, 2011. 360,000 compounds, 6.9% hits. Luciferin 4-monooxygenase (Photinus pyralis), P08659;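 further: plate controls were vehicle for no effect and reference inhibitor for full effect; nearly all actives have a fitted effect of over 55% in size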
Target sequence (P08659 whole entry, looked up): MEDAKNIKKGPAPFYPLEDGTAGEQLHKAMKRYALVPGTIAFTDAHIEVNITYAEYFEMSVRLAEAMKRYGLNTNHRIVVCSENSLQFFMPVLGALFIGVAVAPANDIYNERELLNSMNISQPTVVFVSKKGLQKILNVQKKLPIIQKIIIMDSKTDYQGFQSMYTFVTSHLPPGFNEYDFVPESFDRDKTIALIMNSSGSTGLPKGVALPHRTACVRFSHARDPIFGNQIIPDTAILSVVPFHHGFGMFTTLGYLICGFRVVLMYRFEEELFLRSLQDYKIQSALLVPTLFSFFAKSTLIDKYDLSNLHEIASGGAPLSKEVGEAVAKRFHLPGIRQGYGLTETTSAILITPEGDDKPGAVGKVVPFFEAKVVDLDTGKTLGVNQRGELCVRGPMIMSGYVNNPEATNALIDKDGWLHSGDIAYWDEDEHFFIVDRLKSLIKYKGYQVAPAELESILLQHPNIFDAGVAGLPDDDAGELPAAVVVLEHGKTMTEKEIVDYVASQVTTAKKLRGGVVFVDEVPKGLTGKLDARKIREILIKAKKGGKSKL
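Biochemical qHTS of compounds, final roughly 60 µM downward over six points, against 10 nM purified firefly luciferase using Km concentrations of substrates (10 uM D-luciferin, 10 uM ATP) in Tris acetate pH 7.5 buffer; luminescence output.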
NPC1 prom act: qHTS Assay for NPC1 Promoter Activators; Huh7 NPC1 promoter luciferase reporter, 24 h; Potency, µM (titrated, usually from 9.22 µM), without a hit: top-dose activation, hits mostly activators; 320,000 compounds, 2.4% hits; AID 485313, 2010; further: % of control where 0% means no effect; nearly all actives have a fitted effect of over 60% in size
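Luminescence read-out of NPC1 promoter-driven luciferase in stably transfected Huh7 cells; compounds delivered in DMSO and left 24 h at 37C, 5% CO2, qHTS titration format.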
Luc counter: Counterscreen for Luciferase (Kinase-Glo TM) Inhibition | Kinase-Glo luciferase, ATP luminescence, 8 min | Luciferin 4-monooxygenase (Photuris pensylvanica), Q27757 | Potency, µM (titrated, usually from 38.3 µM), for inactives: at the top dose activity change, negative = inhibition, actives largely listed as inhibitors | 200,000 compounds, 0.28% hits | AID 1379, 2008; further: on the % scale 0 is the no-effect control and ±100 the full control effect; nearly all actives have a fitted effect of over 60% in size
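Recombinant Kinase-Glo luciferase, 10 uM ATP (linear range), luciferin; imidazole pH 7.2 / KCl / MgCl2 / Tween / BSA buffer; 8 min RT; luminescence.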
Rab9 prom act: qHTS Assay for Rab9 Promoter Activators | AID 485297, 2010 | 320,000 compounds, 2.8% hits | Huh7 Rab9 promoter-luciferase reporter, luminescence, 24 h | Potency, µM (titrated, usually from 9.22 µM), inactives show top-dose activation, negative = inhibition, most hits filed as activators; further: % of control where 0% means no effect; nearly all actives have a fitted effect of over 60% in size
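Luminescence from Amplite-detected luciferase (10 minutes, ambient) reports Rab9 promoter activation. Before that, stable Rab9-luciferase Huh7 cells (1500/well, reduced-serum OP-MEM I plus 10% FBS) were exposed to compound for 24 hours at 37C.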
SMN2 splice enh: qHTS Assay for Enhancers of SMN2 Splice Variant Expression; HEK293 SMN2-luciferase splicing reporter, luminescence, 30-36 h; Potency, µM (doses to about 46.1 µM), without a hit: at the top dose activity change, positive = activation, hits mostly activators; 210,000 compounds, 2.8% hits; AID 1458, 2008; further: % of control where 0% means no effect; nearly all actives have a fitted effect of over 55% in size
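qHTS luciferase splicing reporter: luminescence rises when SMN2 exon 7 is included in transfected HEK293 cells. Compound exposure lasted 30-36 h at 37C, with 4.5 mM final sodium butyrate as control, followed by a ONE-Glo read.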
ELG1 genotoxic: qHTS screen for small molecules that induce genotoxicity in human embryonic kidney (HEK293T) cells expressing luciferase-tagged ELG1. Potency, µM (doses to about 46 µM), for the others: at the highest dose activity change, positive = activation, hits mostly activators. HEK293T ELG1-luciferase reporter, luminescence, 16 h. 330,000 compounds, 1.3% hits. AID 504466, 2011; further: % of control where 0% means no effect; nearly all actives have a fitted effect of over 60% in size
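Genotoxic stress is detected as increased luminescence from luciferase-tagged ELG1 in HEK293T cells, measured with ONE-Glo after a 16 hr treatment at 37 °C.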
The depositor's hits bear a star; u = inconclusive; x = no result given. The call rests on the fitted dose curve; in most records, active means well fitted curve in the direction sought with a large enough effect; inconclusive means small, poorly fitted or top-dose-only effect, or another doubt; inactive means no such curve, though single readings can be large; an effect the other way counts as inactive or inconclusive. Potency means the concentration at half of the fitted maximal effect.

SMILES	FLuc counter	NPC1 prom act	Luc counter	Rab9 prom act	SMN2 splice enh	ELG1 genotoxic
O=[N+]([O-])c1ccc(Cc2nnc(-c3ccc(F)cc3)o2)cc1	-11%	u	12%	1µM*	5%	-4%
Cc1ccc(NCc2ccccc2-c2nnc(-c3ccccc3Cl)o2)cc1Cl	u	x	x	x	-2%	x
COc1cccc(C2C(C(=O)Nc3ccc(C)cc3C)=C(C)Nc3c(C(=O)Nc4cccc(C)c4)cnn32)c1OC (stereo not drawn)	3%	x	x	x	x	x
COc1ccc(Cl)cc1C(=O)N1CCN=C1SC	-2%	0%	-1%	0%	-5%	-3%
Cc1occc1C(=O)Nc1sc2c(c1C(N)=O)CCCCC2	2.7µM*	u	-1%	u	u	10µM*
COc1ccc(C)cc1NC(=O)Cn1c(=O)ccc2cc(S(=O)(=O)N3CCCC3)ccc21	-6%	x	x	x	x	x
Cc1ccc(-n2nnnc2SCC(=O)Nc2ccc3c(c2)OCCO3)cc1C	-16%	1%	-3%	-1%	-45%	0%
O=C1NC(=S)S/C1=C/c1ccc(OC(=O)c2ccco2)cc1	7.6µM*	19%	x	u	x	1%
COC(=O)Nc1ccc2c(c1)OCO2	u	-1%	0%	5%	17%	6%
O=C(Cc1ccccc1)n1nc(-c2ccco2)nc1SCc1ccccc1	17µM*	24%	-1%	15%	11%	u
Cc1ccsc1/C=N/N=C1\C(=O)Nc2ccccc21	u	u	-1%	23%	0%	10%
CCCC1Oc2ccccc2C(=O)N(CC(=O)c2ccc3c(c2)OCCO3)C1=O (stereo not drawn)	6µM*	30%	x	u	x	u
Cc1ccc(C(NC(=O)c2ccccc2)C(Cl)(Cl)Cl)cc1 (stereo not drawn)	-2%	-5%	3%	-6%	-53%	0%
CCN(CC)C(=O)Oc1ccc2c(c1)O/C(=C\c1ccco1)C2=O	3µM*	u	x	u	x	12%
Cc1c(C)n(CCc2ccccc2)c2ncnc(NCCO)c12	17µM*	3.5µM*	x	1.8µM*	x	u
Cc1cc(O)c(-c2cc(C(=O)Nc3cccnc3)[nH]n2)cc1C	1.9µM*	0.25µM*	x	1µM*	x	3.7µM*
COc1ccccc1NC(=O)N1CCC(c2nc3cc(C)c(C)cc3[nH]2)CC1	u	-8%	-5%	-26%	12%	u
COCCNc1oc(-c2ccccc2Cl)nc1C#N	19µM*	17%	0%	9%	0%	2%
CCOC(=O)c1cnn(-c2nc(-c3ccc(C)cc3)cs2)c1C(F)(F)F	-15%	2%	-8%	-5%	4%	1%
COc1ccccc1N1CCN(C(=O)CNC(=O)c2ccc(Cl)cc2Cl)CC1	24µM*	17%	x	16%	x	-14%
Cc1cc(C)n2nc(CNS(=O)(=O)c3ccc(Cl)cc3)nc2n1	3%	x	x	x	-6%	x
CCOc1ccc(NC(=O)Nc2ccc(Cc3ccncc3)cc2)cc1	0%	1%	x	1%	x	-1%
CC(=O)c1ccc(Cc2cnc(N)s2)cc1	0%	6%	1%	-3%	-14%	11%
COc1ccc(N2CCN(C(=O)Cn3nnc(-c4ccccc4N)n3)CC2)cc1	-3%	0%	-1%	-2%	-58%	5%
Cc1cc(NC(=O)c2ccccc2F)cc(C)c1OCC(=O)N1CCOCC1	9.5µM*	-1%	x	13%	x	7%
CCOc1ccc(C(=O)N2CCN(Cc3ccccc3)CC2)cc1	-5%	-5%	4%	5%	-9%	-4%
CSC(=S)N/N=C/c1ccccc1	15µM*	-2%	1%	-4%	3%	-2%
COc1ccccc1/C=C/CN1CCC(Oc2ccc(C(=O)N3CCCC3)cc2)CC1	-2%	4%	x	7%	x	0%
CCC(C)c1ccc(-c2cc(C(=O)OCC(=O)Nc3cc(C)on3)c3ccccc3n2)cc1 (stereo not drawn)	2.7µM*	u	0%	1.6µM*	22µM*	1.8µM*

Source: PubChem BioAssay (National Center for Advancing Translational Sciences (NCATS))
